KLF5 inhibitor: KLF5 expression inhibitors, primary screen, DLD-1 cells, luminescence; DLD-1 KLF5 promoter-luciferase reporter; inhibition, % at 5 µM; 0.23% of 290,000 active; AID 1700, 2009;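 active = inhibition above a per-plate limit of that plate's mean compound inhibition plus 3 SD, cut at about 60% in these data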;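 note: higher means less KLF5 promoter-driven luciferase light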
Ba/F3 V617F tox: reduced viability of JAK2V617F-dependent Ba/F3 cells, primary screen, JAK2V617F inhibitor project, cell-based, Ba/F3 EpoR-JAK2V617F, luminescence; ATP luminescence; inhibition, % at 5.6 µM; 1.1% of 220,000 active;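 active = inhibition above the campaign mean plus 3 SD over all tested compounds, cut at about 24% in these data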;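 note: cytokine-independent growth of Ba/F3 cells driven by EpoR plus mutant JAK2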
DNA FID counter: compounds displacing fluorescent DNA intercalator, primary screen, artefact control for HCV NS3 helicase inhibitor project, biochemical, FID fluorescence | AID 1845, 2009 | DNA fluorescent intercalator displacement | 0.17% of 290,000 active | inhibition, % at 7.9 µM; in the data active = inhibition above about 37%;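 note: higher means more ethidium bromide displaced from hairpin DNA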
BaF3 parental: parental Ba/F3 cell viability inhibition, counter-screen for JAK2V617F inhibitor project, murine pro-B, CellTiter-Glo luminescence; CellTiter-Glo ATP luminescence; inhibition, % at 5.6 µM; 1.1% of 220,000 active;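 active = inhibition above a per-campaign cutoff, the mean inhibition of all tested compounds plus 3 SD, cut at about 27% in these data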
IEC-6 cytotox: cytotoxicity in IEC-6 intestinal epithelial cells, primary screen, cytotoxicity control for KLF5 inhibitor project, cell-based, luminescence. IEC-6 cytotoxicity, luminescence viability. inhibition, % at 5 µM. AID 1825, 2009. 0.78% of 290,000 active
GPR7 antag: GPR7 receptor antagonists, primary screen, cell-based, fluorescence, single concentration. inhibition, % at 4.4 µM. GPR7-expressing cells, fluorescence antagonist assay. 1.1% of 290,000 active. Neuropeptides B/W receptor type 1 (Homo sapiens), P48145. AID 1861, 2009; in the data active = inhibition above about 16%, passing the limit was not always enough;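 note: cells stimulated with the agonist NPW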
Target sequence (P48145 whole entry, looked up): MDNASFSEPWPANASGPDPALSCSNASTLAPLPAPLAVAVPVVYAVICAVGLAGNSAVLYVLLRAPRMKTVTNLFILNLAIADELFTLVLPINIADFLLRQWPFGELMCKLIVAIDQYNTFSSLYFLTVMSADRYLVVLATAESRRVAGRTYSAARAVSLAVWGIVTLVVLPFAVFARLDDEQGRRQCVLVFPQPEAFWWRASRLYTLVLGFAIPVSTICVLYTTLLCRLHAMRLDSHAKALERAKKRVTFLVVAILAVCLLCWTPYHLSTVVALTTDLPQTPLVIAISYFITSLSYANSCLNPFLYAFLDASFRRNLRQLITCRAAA
IEC-6 tox confirm: cytotoxic compounds in IEC-6 epithelial cells, confirmation, cytotoxicity control, cell-based, luminescence; 63% of 1,900 active; shares compounds with IEC-6 cytotox; inhibition, % at 5 µM; IEC-6 rat intestinal epithelial viability
Numbers stand for hits; . = inactive; / = no result shown. Hits are enriched below; roughly 2.6% of the tested compounds scored in any of these assays. Cut-off read from the data, not from the text of the source, unless noted: active = inhibition above about 22%; inactive = the rest.

SMILES	KLF5 inhibitor	Ba/F3 V617F tox	DNA FID counter	BaF3 parental	IEC-6 cytotox	GPR7 antag	IEC-6 tox confirm
Cc1ccc2nsnc2c1NC(=O)c1ccc([N+](=O)[O-])o1	.	/	.	/	96	.	28
Cc1ccc(NC(=S)NNC(=O)c2ccccc2OC(F)F)cc1	.	26	.	41	28	.	.
CCc1nnc(NC(=O)c2cc(Cl)ccn2)s1	.	/	.	/	31	.	.
C=CCOc1ccc2nc(NC(=O)OC)[nH]c2c1	.	78	.	79	82	.	53
CC(=O)Nc1nonc1NC(C)=O	.	.	.	.	.	.	/
CCOC(=O)N1CCN(CC(O)c2c[nH]c3ccc(OC)cc23)CC1 (configuration not stated)	.	/	.	/	.	.	/
O=C(Nc1ccc2c(c1)OCCO2)c1ccc(Cl)c(S(=O)(=O)N2CCOCC2)c1	.	.	.	.	.	.	/
Cc1ccc2ncnc(Nc3cccc([N+](=O)[O-])c3)c2c1	.	/	.	/	31	.	63
Cc1nn(C)c2ncc(C(=O)c3cc(F)ccc3O)cc12	.	.	.	.	.	.	/
Cc1ccc(-c2csc3ncnc(Sc4nnc(CN5CCCCCC5=O)o4)c23)cc1	.	.	.	.	36	.	30
Cc1nc2c(C)cccc2c2c1CCN2c1ccccc1F	.	.	.	.	.	.	/
CC(C)(C)c1ccc(C(=O)Nc2ncn[nH]2)cc1	.	.	.	.	.	.	/
CCOC(=O)N/N=C/c1ccccc1F	.	.	.	.	.	.	/
CC(C)COc1ccc(S(=O)(=O)n2cc(F)c(=O)[nH]c2=O)cc1	.	61	.	63	85	.	.
O=c1c2ccccc2[nH]c(=S)n1CCCN1CCN(c2ccccc2)CC1	.	/	.	/	34	.	.
COc1ccc(NS(=O)(=O)c2cc(N/C(=N\S(=O)(=O)c3ccccc3)c3ccc(F)cc3)ccc2Cl)cc1	.	64	.	61	39	34	.
Cc1ccc(CNS(=O)(=O)c2ccc(-c3cnc(C4CC4)o3)cc2)cc1	.	/	.	/	.	.	/
Cc1ccc(-c2[nH]ncc2/C=C(\C#N)C(=O)NC2CCCCC2)cc1	.	.	.	.	22	.	.
CCN(CC)S(=O)(=O)c1cccc(C(=O)N2CCCc3ccccc32)c1	.	/	.	/	.	.	/
CCOc1cc(/C=N/Nc2cc(C)nc(-n3nc(C)cc3C)n2)ccc1O	.	.	.	.	54	.	.
Cc1c(NC(=O)c2cc3nc(-c4ccccc4)cc(C)n3n2)c(=O)n(-c2ccccc2)n1C	.	.	.	.	.	.	/
CCOC(=O)N/N=C/c1c(C)nn(-c2cccc(C(F)(F)F)c2)c1Cl	.	67	.	42	44	.	53
Cc1ccc(-n2ncc(C(=O)Nc3cc(Cl)cc(Cl)c3)c2C2CCNCC2)cc1C	.	95.0	42.7	85.6	97.6	.	96.6
O=C(Nc1nc(-c2ccccn2)cs1)c1ccc(Cl)s1	.	.	.	.	45	.	75
CN(C)S(=O)(=O)c1ccc(C(=O)OCC2CCCO2)cc1 (configuration not stated)	.	/	.	/	.	.	/
SMILES	KLF5 inhibitor	Ba/F3 V617F tox	DNA FID counter	BaF3 parental	IEC-6 cytotox	GPR7 antag	IEC-6 tox confirm
CCCCN(C)Cc1c(C)[nH]c2ccc(C)cc2c1=O	.	.	.	.	.	.	/
CCn1c(SCC(=O)Nc2cccc(C)c2)nc2ccccc2c1=O	.	/	.	/	22	.	.
CNC(=S)N(CCc1c(C)[nH]c2ccc(F)cc12)Cc1cccnc1	.	/	.	/	.	.	/
O=C(CN1C(=O)/C(=C/c2ccc(C(F)(F)F)cc2)Sc2ccccc21)NCCCN1CCOCC1	.	/	.	/	.	.	/
CCc1cc(C(=O)NC2CCCc3c2cnn3-c2cccc(C)c2C)n(C)n1 (configuration not stated)	.	/	.	/	31	.	25
COc1ccccc1/C=N/NC(=O)c1cc2c(OC)c(OC)ccc2[nH]1	.	/	.	/	47	.	.
CS(=O)(=O)NCc1ccc(C(=O)NC2CCCCC2)cc1	.	.	.	.	37	.	.

Bioassay records: PubChem BioAssay, The Scripps Research Institute Molecular Screening Center
